# Measured values: PubChem BioAssay (NCATS)
# Inconclusive results are not listed. Entries that show only a call come without a potency. Activity calls are given as the source filed them. The call rests on the fitted dose curve; in most records, active means well fitted inhibition curve with a large enough effect; inconclusive means small, poorly fitted or top-dose-only effect; inactive means flat fitted curve, though single readings scatter.
# Molecular target: Ubiquitin carboxyl-terminal hydrolase 2 (Homo sapiens) (UniProt O75604)
# Sequence (O75604 whole entry, looked up): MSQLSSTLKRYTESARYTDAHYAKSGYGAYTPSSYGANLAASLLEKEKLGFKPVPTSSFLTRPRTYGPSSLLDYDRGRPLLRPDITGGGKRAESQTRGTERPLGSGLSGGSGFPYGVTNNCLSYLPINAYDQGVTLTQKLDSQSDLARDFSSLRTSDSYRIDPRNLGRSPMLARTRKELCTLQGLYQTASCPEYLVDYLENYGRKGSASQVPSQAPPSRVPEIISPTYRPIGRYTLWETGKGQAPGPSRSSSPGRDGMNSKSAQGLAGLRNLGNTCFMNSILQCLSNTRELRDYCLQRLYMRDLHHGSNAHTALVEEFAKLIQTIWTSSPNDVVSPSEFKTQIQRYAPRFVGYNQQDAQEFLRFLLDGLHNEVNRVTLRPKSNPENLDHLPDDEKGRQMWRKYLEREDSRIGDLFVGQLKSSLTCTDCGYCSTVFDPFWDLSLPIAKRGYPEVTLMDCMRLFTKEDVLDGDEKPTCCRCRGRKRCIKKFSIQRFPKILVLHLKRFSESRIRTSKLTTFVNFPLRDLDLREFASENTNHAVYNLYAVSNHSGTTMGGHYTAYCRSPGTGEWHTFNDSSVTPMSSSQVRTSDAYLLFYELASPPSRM
# Assay: qHTS for Inhibitors of Ubiquitin-specific Protease USP2a Using CHOP2 as the Reporter: K484 Substrate (AID 652173);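 further: cleavage of internally quenched K48 di-ubiquitin substrate measured as rising fluorescence over time; nearly all actives have a fitted effect of over 70% in size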; further: potency means the concentration at half of the fitted maximal effect
# Details: USP2 cleavage of DiUb K48 IQF substrate, fluorescence; series mostly up to 57.5 µM
# Method in brief: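 USP2 (dispensed at 5 nM) was pinned with compounds, then DiUb K48 internally quenched fluorescent substrate (dispensed at 100 nM) was added. The buffer was 20 mM Tris pH 8, 2 mM beta-mercaptoethanol and 0.05% CHAPS. Cleavage was read kinetically as rising fluorescence, Ex 525/Em 598.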
row,Structure (SMILES),Potency
1,Cc1ccc(-c2cc(C(=O)Nc3ccc(-c4noc(=O)[nH]4)cc3)c3ccccc3n2)cc1C,4.32 µM (active)
2,Cc1ccc(-c2cc(C(=O)Nc3ccc(-n4cncn4)cc3)c3ccccc3n2)cc1C,7.69 µM (active)
3,Cc1ccc(C(=O)[C@H]2CC[C@@H](C(=O)Nc3ccc(S(=O)(=O)Nc4nccs4)cc3)C2)cc1C,3.85 µM (active)
4,CC(C)(C)OC(=O)N1CCC(C(=O)Nc2ccc([S+](=O)([O-])Nc3nccs3)cc2)CC1,inactive
5,COc1cc(NS(=O)(=O)c2ccc(C)cc2)cc(C(=O)Nc2nc(-c3ccccc3)cs2)c1,2.43 µM (active)
6,Cc1ccc(S(=O)(=O)Nc2cc(Cl)cc(C(=O)Nc3nc(-c4ccccc4)cs3)c2)cc1,3.06 µM (active)
7,COc1ccc(C(=O)Nc2nc(-c3ccccc3)cs2)cc1NS(=O)(=O)c1ccc(C)cc1,3.06 µM (active)
8,COC(=O)c1ccccc1C(=O)Nc1nc(-c2ccccc2)cs1,30.6 µM (active)
9,Cc1ccc(S(=O)(=O)NCC(=O)Nc2nc(-c3ccccc3)cs2)cc1,19.3 µM (active)
10,Cc1ccc(S(=O)(=O)Nc2cccc(C(=O)Nc3nc(-c4ccccc4)cs3)c2)cc1,3.43 µM (active)
11,Cc1ccc(S(=O)(=O)Nc2cccc(C(=O)Nc3nc(-c4ccc(Cl)cc4)cs3)c2)cc1,2.43 µM (active)
12,Cc1ccc(S(=O)(=O)Nc2ccc(C(=O)Nc3nc(-c4ccccc4)cs3)c(Cl)c2)cc1,1.93 µM (active)
13,Cc1ccc(-c2cc(C(=O)Nc3nc4ccccc4s3)c3ccccc3n2)cc1C,21.7 µM (active)
14,Cc1ccc(-c2cc(C(=O)Nc3ccn[nH]3)c3ccccc3n2)cc1C,27.3 µM (active)
15,Cc1ccc(C(=O)Nc2ccccc2C(=O)Nc2nc(-c3ccccc3)cs2)cc1,5.44 µM (active)
16,Cc1ccc(S(=O)(=O)NCCC(=O)Nc2nc(-c3ccccc3)cs2)cc1,19.3 µM (active)
17,Cc1ccc(-c2cc(C(=O)Nc3ccc(S(N)(=O)=O)cc3)c3ccccc3n2)cc1C,7.69 µM (active)
18,Cc1ccc(S(=O)(=O)Nc2cnccc2C(=O)Nc2nc(-c3ccc(Cl)c(Cl)c3)cs2)cc1,3.06 µM (active)
19,Cc1ccc(S(=O)(=O)Nc2ccc(C(=O)Nc3ncc(-c4ccccc4)s3)cc2)cc1,2.43 µM (active)
20,Cc1ccc(S(=O)(=O)Nc2cc(C)ccc2C(=O)Nc2nc(-c3ccccc3)cs2)cc1,1.53 µM (active)

row,Structure (SMILES),Potency
1,Cc1ccc(NS(=O)(=O)c2cccc(C(=O)Nc3nc(-c4ccccc4)cs3)c2)cc1,3.06 µM (active)
2,Cc1ccc(CNc2ccccc2C(=O)Nc2nc(-c3ccccc3)cs2)cc1,21.7 µM (active)
3,O=c1[nH]c(CCl)nc2sc3c(c12)CCC3,inactive
4,Cc1ccc([S+](=O)([O-])n2cc(Cc3ccc(-c4ccccc4)cc3)c3ccccc32)cc1,inactive
5,Cc1ccc(S(=O)(=O)Nc2ccccc2C(=O)Nc2nc(-c3ccccc3)c(C)s2)cc1,1.93 µM (active)
6,Cc1ccc(-c2cc(C(=O)NCc3ccc(S(C)(=O)=O)cc3)c3ccccc3n2)cc1C,10.9 µM (active)
7,Cc1ccc(S(=O)(=O)Nc2cnccc2C(=O)Nc2nc(-c3ccncc3)cs2)cc1,15.3 µM (active)
8,Cc1ccc(S(=O)(=O)Nc2cncc(C(=O)Nc3nc(-c4ccccc4)cs3)c2)cc1,6.85 µM (active)
9,Cc1ccc(S(=O)(=O)N(C)c2ccccc2C(=O)Nc2nc(-c3ccccc3)cs2)cc1,6.11 µM (active)
10,Cc1ccc(-c2cc(C(=O)Nc3ccc(S(=O)(=O)NCc4nccs4)cc3)c3ccccc3n2)cc1C,3.43 µM (active)
11,COc1ccc(Cl)cc1C(=O)Nc1nc(-c2ccccc2)cs1,9.68 µM (active)
12,COc1ccc(NS(=O)(=O)c2ccc(C)cc2)c(C(=O)Nc2nc(-c3ccccc3)cs2)c1,2.73 µM (active)
13,Cc1ccc(S(=O)(=O)Nc2ccccc2C(=O)Nc2nc(-c3ccccc3)co2)cc1,2.73 µM (active)
14,Cc1ccc(NS(=O)(=O)c2ccccc2C(=O)Nc2nc(-c3ccccc3)cs2)cc1,3.43 µM (active)
15,Cc1ccc(S(=O)(=O)Nc2ccccc2C(=O)Nc2ncc(-c3ccccc3)s2)cc1,1.93 µM (active)
16,Clc1nc(CN2CCOCC2)nc2sc3c(c12)CCCC3,inactive
17,COc1cc(NS(=O)(=O)c2ccc(C)cc2)ccc1C(=O)Nc1nc(-c2ccccc2)cs1,2.73 µM (active)
18,Cc1ccc(S(=O)(=O)Nc2ccccc2C(=O)Nc2ccc(-c3ccccc3)cn2)cc1,2.17 µM (active)
19,O=C(Nc1nc(-c2ccccc2)cs1)c1ccccc1Cl,13.7 µM (active)

# Molecular target: Calcium and integrin-binding protein 1 (Homo sapiens) (UniProt Q99828)
# Sequence (Q99828 whole entry, looked up): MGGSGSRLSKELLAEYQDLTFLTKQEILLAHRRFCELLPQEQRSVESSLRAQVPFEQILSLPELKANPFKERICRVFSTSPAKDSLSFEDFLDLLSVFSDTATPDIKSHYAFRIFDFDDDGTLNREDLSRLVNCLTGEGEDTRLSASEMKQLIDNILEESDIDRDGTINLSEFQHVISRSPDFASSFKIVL
# Assay: Primary qHTS for Identification of Calcium Integrin Binding Protein 1 (CIB1) Competitor (AID 1508620);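 further: GST tagged CIB1 binding a fluorescein labelled alphaIIb integrin peptide tracer; top concentration of the series differs between compounds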
# Details: CIB1-GST / FITC-alphaIIb peptide fluorescence polarization; series mostly up to 114 µM
# Method in brief: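 Fluorescence polarization competition: GST-tagged CIB1 (1 uM final) preincubated with compound 15 min at room temperature, then FITC-labelled alphaIIb peptide (100 nM final) added. After 15 min at room temperature, polarization read at Ex 480/Em 540.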
row,Structure (SMILES),Potency
1,Cc1ccc(-c2cc(C(=O)Nc3ccc(-c4noc(=O)[nH]4)cc3)c3ccccc3n2)cc1C,inactive
2,Cc1ccc(-c2cc(C(=O)Nc3ccc(-n4cncn4)cc3)c3ccccc3n2)cc1C,inactive
3,Cc1ccc(C(=O)[C@H]2CC[C@@H](C(=O)Nc3ccc(S(=O)(=O)Nc4nccs4)cc3)C2)cc1C,inactive
4,CC(C)(C)OC(=O)N1CCC(C(=O)Nc2ccc([S+](=O)([O-])Nc3nccs3)cc2)CC1,inactive
5,COc1cc(NS(=O)(=O)c2ccc(C)cc2)cc(C(=O)Nc2nc(-c3ccccc3)cs2)c1,inactive
6,Cc1ccc(S(=O)(=O)Nc2cc(Cl)cc(C(=O)Nc3nc(-c4ccccc4)cs3)c2)cc1,inactive
7,COc1ccc(C(=O)Nc2nc(-c3ccccc3)cs2)cc1NS(=O)(=O)c1ccc(C)cc1,inactive
8,COC(=O)c1ccccc1C(=O)Nc1nc(-c2ccccc2)cs1,inactive
9,Cc1ccc(S(=O)(=O)NCC(=O)Nc2nc(-c3ccccc3)cs2)cc1,inactive
10,Cc1ccc(S(=O)(=O)Nc2cccc(C(=O)Nc3nc(-c4ccccc4)cs3)c2)cc1,inactive
11,Cc1ccc(S(=O)(=O)Nc2cccc(C(=O)Nc3nc(-c4ccc(Cl)cc4)cs3)c2)cc1,inactive
12,Cc1ccc(S(=O)(=O)Nc2ccc(C(=O)Nc3nc(-c4ccccc4)cs3)c(Cl)c2)cc1,inactive
13,Cc1ccc(-c2cc(C(=O)Nc3nc4ccccc4s3)c3ccccc3n2)cc1C,inactive
14,Cc1ccc(-c2cc(C(=O)Nc3ccn[nH]3)c3ccccc3n2)cc1C,inactive
15,Cc1ccc(C(=O)Nc2ccccc2C(=O)Nc2nc(-c3ccccc3)cs2)cc1,inactive
16,Cc1ccc(S(=O)(=O)NCCC(=O)Nc2nc(-c3ccccc3)cs2)cc1,inactive
17,Cc1ccc(-c2cc(C(=O)Nc3ccc(S(N)(=O)=O)cc3)c3ccccc3n2)cc1C,inactive
18,Cc1ccc(S(=O)(=O)Nc2cnccc2C(=O)Nc2nc(-c3ccc(Cl)c(Cl)c3)cs2)cc1,inactive
19,Cc1ccc(S(=O)(=O)Nc2ccc(C(=O)Nc3ncc(-c4ccccc4)s3)cc2)cc1,inactive
20,Cc1ccc(S(=O)(=O)Nc2cc(C)ccc2C(=O)Nc2nc(-c3ccccc3)cs2)cc1,inactive

row,Structure (SMILES),Potency
1,Cc1ccc(NS(=O)(=O)c2cccc(C(=O)Nc3nc(-c4ccccc4)cs3)c2)cc1,inactive
2,Cc1ccc(CNc2ccccc2C(=O)Nc2nc(-c3ccccc3)cs2)cc1,inactive
3,O=c1[nH]c(CCl)nc2sc3c(c12)CCC3,inactive
4,Cc1ccc([S+](=O)([O-])n2cc(Cc3ccc(-c4ccccc4)cc3)c3ccccc32)cc1,inactive
5,Cc1ccc(S(=O)(=O)Nc2ccccc2C(=O)Nc2nc(-c3ccccc3)c(C)s2)cc1,inactive
6,Cc1ccc(-c2cc(C(=O)NCc3ccc(S(C)(=O)=O)cc3)c3ccccc3n2)cc1C,inactive
7,Cc1ccc(S(=O)(=O)Nc2cnccc2C(=O)Nc2nc(-c3ccncc3)cs2)cc1,inactive
8,Cc1ccc(S(=O)(=O)Nc2cncc(C(=O)Nc3nc(-c4ccccc4)cs3)c2)cc1,inactive
9,Cc1ccc(S(=O)(=O)N(C)c2ccccc2C(=O)Nc2nc(-c3ccccc3)cs2)cc1,inactive
10,Cc1ccc(-c2cc(C(=O)Nc3ccc(S(=O)(=O)NCc4nccs4)cc3)c3ccccc3n2)cc1C,inactive
11,COc1ccc(Cl)cc1C(=O)Nc1nc(-c2ccccc2)cs1,inactive
12,COc1ccc(NS(=O)(=O)c2ccc(C)cc2)c(C(=O)Nc2nc(-c3ccccc3)cs2)c1,inactive
13,Cc1ccc(S(=O)(=O)Nc2ccccc2C(=O)Nc2nc(-c3ccccc3)co2)cc1,inactive
14,Cc1ccc(NS(=O)(=O)c2ccccc2C(=O)Nc2nc(-c3ccccc3)cs2)cc1,inactive
15,Cc1ccc(S(=O)(=O)Nc2ccccc2C(=O)Nc2ncc(-c3ccccc3)s2)cc1,inactive
16,Clc1nc(CN2CCOCC2)nc2sc3c(c12)CCCC3,inactive
17,COc1cc(NS(=O)(=O)c2ccc(C)cc2)ccc1C(=O)Nc1nc(-c2ccccc2)cs1,inactive
18,Cc1ccc(S(=O)(=O)Nc2ccccc2C(=O)Nc2ccc(-c3ccccc3)cn2)cc1,inactive
19,O=C(Nc1nc(-c2ccccc2)cs1)c1ccccc1Cl,inactive
